{"source": "PubChem BioAssay (NCATS)", "key": {"[1]": {"target": "Peroxisome proliferator-activated receptor alpha (Homo sapiens) (UniProt Q07869)", "sequence (Q07869 whole entry, looked up)": "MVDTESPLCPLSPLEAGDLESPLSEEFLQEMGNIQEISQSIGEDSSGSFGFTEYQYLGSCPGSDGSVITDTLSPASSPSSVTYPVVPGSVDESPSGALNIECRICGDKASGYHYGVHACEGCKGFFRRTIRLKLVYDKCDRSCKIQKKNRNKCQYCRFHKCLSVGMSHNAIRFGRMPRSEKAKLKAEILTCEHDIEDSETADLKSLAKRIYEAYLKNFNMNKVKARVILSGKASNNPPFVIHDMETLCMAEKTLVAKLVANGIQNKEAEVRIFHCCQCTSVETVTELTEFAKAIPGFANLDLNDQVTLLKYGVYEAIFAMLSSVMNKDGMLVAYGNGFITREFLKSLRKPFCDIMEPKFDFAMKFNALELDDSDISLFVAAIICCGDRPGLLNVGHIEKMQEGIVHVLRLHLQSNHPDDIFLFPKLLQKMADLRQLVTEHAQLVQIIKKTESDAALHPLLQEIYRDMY", "test": "qHTS assay for small molecule agonists of the peroxisome proliferator-activated receptor alpha (PPARalpha) signaling pathway (AID 651778; active = well fitted curve in the direction sought with a large enough effect; an effect the other way counts as inactive or inconclusive; note: % of control where 0% means no effect)", "details": "PathHunter PPARalpha complementation, chemiluminescence, 6 h; stronger effect = higher value", "summary_of_the_method": "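Chemiluminescence from complemented enzyme reported PPARalpha activation in cells after 6 hr of compound treatment at 37 C. The detection reagent was incubated for 60 min at room temperature, and compounds were scored as agonists.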"}, "[2]": {"target": "Tyrosine-protein kinase Yes (Homo sapiens) (UniProt P07947)", "sequence (P07947 whole entry, looked up)": "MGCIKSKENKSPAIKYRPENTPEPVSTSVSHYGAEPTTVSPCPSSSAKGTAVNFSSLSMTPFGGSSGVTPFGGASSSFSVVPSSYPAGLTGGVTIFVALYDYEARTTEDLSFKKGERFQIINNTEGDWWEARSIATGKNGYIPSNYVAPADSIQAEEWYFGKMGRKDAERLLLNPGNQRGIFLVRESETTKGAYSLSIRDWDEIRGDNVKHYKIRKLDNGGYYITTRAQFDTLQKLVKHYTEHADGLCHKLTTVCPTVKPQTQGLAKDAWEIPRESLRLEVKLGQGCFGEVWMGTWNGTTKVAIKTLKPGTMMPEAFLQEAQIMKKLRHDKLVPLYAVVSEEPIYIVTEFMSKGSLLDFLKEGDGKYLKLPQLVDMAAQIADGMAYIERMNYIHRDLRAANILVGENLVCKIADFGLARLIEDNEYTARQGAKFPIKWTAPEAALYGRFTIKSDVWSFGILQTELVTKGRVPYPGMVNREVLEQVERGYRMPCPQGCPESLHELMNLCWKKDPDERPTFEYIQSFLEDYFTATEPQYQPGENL", "test": "qHTS for small molecule inhibitors of Yes1 kinase: Primary Screen (AID 686947; active = well fitted curve in the direction sought with a large enough effect; an effect the other way counts as inactive or inconclusive; note: nearly all actives have a fitted effect of over 60% in size; note: potency is the fitted concentration of half-maximal effect)", "details": "Yes1 kinase biochemical qHTS inhibition; series mostly up to 76.9 µM", "summary_of_the_method": "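Yes1 (4 nM) preincubated 20 min with compound, then 60 min room-temperature reaction with 0.1 mM ATP and 0.3 mg/mL poly(E4Y) in pH 7.5 Tris, 10 mM MgCl2. ADP measured by ADP-Glo luminescence, normalised to enzyme/no-enzyme controls.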"}, "[3]": {"test": "qHTS for small molecule inhibitors of Yes1 kinase: Counter Assay (AID 686950; active = well fitted curve in the direction sought with a large enough effect; an effect the other way counts as inactive or inconclusive;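 note: no kinase present so only ADP-Glo detection of a fixed ADP amount is tested; luminescence from ADP-Glo reporting ADP in a fixed ATP and ADP mixture; 0% = DMSO wells with ATP plus ADP and -100% = ATP-only wells without ADP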)", "details": "series mostly up to 76.9 µM", "summary_of_the_method": "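Luminescence read-out from ADP-Glo quantifies a fixed ADP amount (0.02 mM ADP with 0.08 mM ATP) after 60 min at room temperature; signal is normalized between DMSO wells with ATP/ADP and with 0.1 mM ATP alone.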"}, "[4]": {"test": "qHTS assay for small molecule agonists of the antioxidant response element (ARE) signaling pathway measured by Nrf2-dependant transcriptional activity (AID 720636; active = well fitted curve in the direction sought with a large enough effect in the repeat runs; an effect the other way counts as inactive or inconclusive; note: % of control where 0% means no effect)", "details": "ARE-luc HepG2, Nrf2 luciferase reporter, 16 h; series mostly up to 92.4 µM", "summary_of_the_method": "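Quantitative HTS format in HepG2 cells stably expressing an ARE-luciferase reporter; 16 hr compound treatment at 37 C, luciferase signal detected with ONE-Glo.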"}, "[5]": {"test": "qHTS assay for small molecule agonists of the antioxidant response element (ARE) signaling pathway measured by Nrf2-dependant transcriptional activity - cell viability counter screen (AID 720653; active = well fitted curve in the direction sought with a large enough effect in the repeat runs; an effect the other way counts as inactive or inconclusive; note: % is set by controls: 0 for no effect and ±100 for the full control effect)", "details": "ARE-bla HepG2 viability, CellTiter-Glo ATP luminescence, 16 h; max response: stronger effect = lower value", "summary_of_the_method": "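Cytotoxicity counter screen: intracellular ATP quantified by CellTiter-Glo luminescence in the same ARE-bla HepG2 plates, after 16 h compound exposure and a 2 h beta-lactamase substrate step.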"}, "[6]": {"test": "qHTS Assay for Identifying Gametocytocidal Compounds (AID 743244; active = well fitted curve in the direction sought with a large enough effect; an effect the other way counts as inactive or inconclusive; note: potency is the fitted concentration of half-maximal effect;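 for max response: % is set by controls: 0 for no effect and ±100 for the full control effect; actives lower the fluorescent signal which means gametocytes are killed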)", "details": "P. falciparum 3D7 stage III-V gametocytes, alamarBlue, 72 h; max response: stronger effect = lower value", "summary_of_the_method": "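In this qHTS viability screen, late-stage 3D7 gametocytes are incubated with compound for 72 h, then with alamarBlue for 24 h; reduced resorufin fluorescence marks killing.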"}, "[7]": {"test": "qHTS assay for cell viability of HEK293 cells (AID 743288; active = well fitted curve in the direction sought with a large enough effect; an effect the other way counts as inactive or inconclusive; note: % is set by controls: 0 for no effect and ±100 for the full control effect; nearly all actives have a fitted effect of over 50% in size)", "details": "ATP luminescence (CellTiter-Glo), 18 h; max response: stronger effect = lower value", "summary_of_the_method": "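HEK293 parental, 2,000 cells/well; ≥5 h pre-incubation 37 C; pintool compound addition; 18 h, 37 C; CellTiter-Glo 30 min RT; luminescence read.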"}, "[8]": {"test": "qHTS profiling for inhibitors of Plasmodium falciparum (DD2) proliferation (AID 743323)", "details": "lower = more inhibition; at 28.7 µM (top of the series) unless noted", "summary_of_the_method": "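Parasite DNA quantified by SYBR Green fluorescence (ex 485, em 535 nm) after saponin/Triton lysis and overnight dark incubation. Cultures: 0.3% parasitemia, 2.5% hematocrit, 72 h, 37 C; data scaled between DMSO and 0.29 uM artemisinin.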"}, "[9]": {"test": "qHTS profiling of the MIPE4 collection as inhibitors of Plasmodium falciparum (3D7) proliferation (AID 743344)", "details": "P. falciparum 3D7 in erythrocytes, SYBR Green DNA fluorescence, 72 h; at 28.5 µM (top of the series) unless noted", "summary_of_the_method": "(§1)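 Erythrocytes infected with P. falciparum (0.3% parasitemia, 2.5% hematocrit) incubated with compounds 72 h at 37 C, 5% CO2. Lysis with saponin/Triton buffer containing SYBR Green I, overnight at room temperature in the dark; DNA fluorescence (485/535 nm) normalised to 0.29 uM artemisinin and DMSO.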"}, "[10]": {"test": "qHTS profiling of the MIPE4 collection as inhibitors of Plasmodium falciparum (DD2) proliferation (AID 743345)", "details": "P. falciparum Dd2 in erythrocytes, SYBR Green DNA, 72 h; at 28.5 µM (top of the series) unless noted", "summary_of_the_method": "as §1"}, "[11]": {"test": "qHTS profiling of the MIPE4 collection as inhibitors of Plasmodium falciparum (DD2) proliferation (Rep 2) (AID 743346)", "details": "P. falciparum Dd2 in erythrocytes, SYBR Green DNA, 72 h; at 28.5 µM (top of the series) unless noted", "summary_of_the_method": "as §1"}, "[12]": {"test": "qHTS profiling of the MIPE4 collection as inhibitors of Plasmodium falciparum (HB3) proliferation (AID 743347)", "details": "P. falciparum HB3 in erythrocytes, SYBR Green DNA, 72 h; at 28.5 µM (top of the series) unless noted", "summary_of_the_method": "as §1"}, "[13]": {"test": "High-throughput drug toxicity screening in the BPDCN cell line Gen2.2 (AID 1224824)", "details": "Gen2.2 BPDCN cells; at 45.8 µM (top of the series) unless noted", "summary_of_the_method": "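Seed 500 exponentially growing Gen2.2 cells/well; add compounds by pin tool; incubate 48 h, 37 °C, 5% CO2; add CellTiter-Glo, 15 min RT; read luminescence. % activity vs DMSO (100%) and bortezomib (0%).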"}, "[14]": {"test": "qHTS profiling for inhibitors of Plasmodium falciparum (HB3) proliferation (AID 743324; active = well fitted curve in the direction sought with a large enough effect; an effect the other way counts as inactive or inconclusive)", "details": "Plasmodium falciparum HB3 blood-stage proliferation; at 28.7 µM (top of the series) unless noted", "summary_of_the_method": "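P. falciparum HB3 grown in erythrocytes (0.3% parasitemia, 2.5% hematocrit final) with compound for 72 h at 37 C, 5% CO2. Parasite DNA detected by SYBR Green after saponin/triton lysis overnight; normalized to 0.29 uM artemisinin and DMSO.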"}, "[15]": {"target": "Nuclear receptor ROR-gamma (Homo sapiens) (UniProt P51449)", "sequence (P51449 whole entry, looked up)": "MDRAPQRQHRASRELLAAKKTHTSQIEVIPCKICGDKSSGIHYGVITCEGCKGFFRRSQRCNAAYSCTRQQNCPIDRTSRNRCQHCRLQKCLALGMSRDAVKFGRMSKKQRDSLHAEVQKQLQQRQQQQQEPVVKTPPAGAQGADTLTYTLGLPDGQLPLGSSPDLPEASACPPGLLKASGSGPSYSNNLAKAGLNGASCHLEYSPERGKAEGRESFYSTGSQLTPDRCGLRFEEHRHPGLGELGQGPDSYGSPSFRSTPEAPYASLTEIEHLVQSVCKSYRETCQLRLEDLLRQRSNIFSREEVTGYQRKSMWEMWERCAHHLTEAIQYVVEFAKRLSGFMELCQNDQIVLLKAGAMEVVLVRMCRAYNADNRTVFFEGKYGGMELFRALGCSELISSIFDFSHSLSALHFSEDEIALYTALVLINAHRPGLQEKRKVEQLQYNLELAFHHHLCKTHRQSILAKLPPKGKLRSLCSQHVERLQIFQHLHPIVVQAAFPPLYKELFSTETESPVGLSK", "test": "qHTS assay for small molecule antagonists of the retinoid-related orphan receptor gamma (ROR-gamma) signaling pathway (AID 651802; active = well fitted curve in the direction sought with a large enough effect; an effect the other way counts as inactive or inconclusive)", "details": "ROR-gamma antagonist cell reporter assay; series mostly up to 92.2 µM", "summary_of_the_method": "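CHO, TET-inducible ROR + RORE-LUC reporter, 1536-well qHTS. Compound pinned, doxycycline added, 16hr 37C/5% CO2. ONE-Glo, 30 min RT, luminescence; signal drop scored as antagonism.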"}}, "note": "“And” between values parts separate entries of the source, which are not always exact repeats. Equal entries are not always repeated. Records with an inconclusive call do not appear. The source made the active and inactive calls. Unless noted, the rule behind the calls is not given here. Peptide text beside a SMILES is read from it.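 Throughout, for cell viability, % of control (lower = more cytotoxic): cells exposed to compounds for 48 h before reading.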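 Throughout, for growth, % of control: plate controls were DMSO vehicle wells for no effect and artemisinin wells for full effect.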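 Throughout, for remaining proliferation (% of control), lower = more inhibition: 100% = DMSO vehicle wells and 0% = artemisinin-treated control wells.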", "data": [{"smiles": "Nc1nc(Cl)nc2c1ncn2[C@H]1C[C@H](O)[C@@H](CO)O1", "values": [{"measurement": "max response", "setting": "[1]", "result": "-0.979% (inactive)"}, {"measurement": "Potency", "setting": "[2]", "result": "79.3 µM (active)"}, {"measurement": "outcome", "setting": "[3]", "result": "inactive"}, {"measurement": "Potency", "setting": "[4]", "result": "inactive"}, {"measurement": "max response", "setting": "[5]", "result": "-12.8% (inactive)"}, {"measurement": "max response", "setting": "[6]", "result": "30.7% (inactive) and 5.06% (inactive)"}, {"measurement": "max response", "setting": "[7]", "result": "-15% (inactive)"}, {"measurement": "activity, percent of control", "setting": "[8]", "result": "93.6% [at 57.5 µM]"}, {"measurement": "parasite growth, % of DMSO control", "setting": "[9]", "result": 102, "unit": "%"}, {"measurement": "parasite growth remaining, % of DMSO control (lower = more inhibition)", "setting": "[10]", "result": 90.9, "unit": "%"}, {"measurement": "parasite growth, % of control (lower = inhibition)", "setting": "[11]", "result": 114, "unit": "%"}, {"measurement": "growth, % of control", "setting": "[12]", "result": 103, "unit": "%"}, {"measurement": "cell viability, % of control (lower = more cytotoxic)", "setting": "[13]", "result": 93.3, "unit": "%"}]}, {"smiles": "Nc1cccc2c1CN(C1CCC(=O)NC1=O)C2=O", "note": "(stereo not drawn)", "values": [{"measurement": "Potency", "setting": "[2]", "result": "inactive"}, {"measurement": "outcome", "setting": "[3]", "result": "inactive"}, {"measurement": "max response", "setting": "[6]", "result": "12.8% (inactive) and 1.91% (inactive)"}, {"measurement": "activity, percent of control", "setting": "[8]", "result": "89.3% [at 57.5 µM] and 104% [at 57.5 µM]"}, {"measurement": "remaining proliferation (% of control), lower = more inhibition", "setting": "[14]", "result": "96.8% [at 57.5 µM] and 102% [at 57.5 µM]"}, {"measurement": "parasite growth, % of DMSO control", "setting": "[9]", "result": "83.6% [at 57.5 µM]"}, {"measurement": "parasite growth remaining, % of DMSO control (lower = more inhibition)", "setting": "[10]", "result": "107% [at 57.5 µM]"}, {"measurement": "parasite growth, % of control (lower = inhibition)", "setting": "[11]", "result": "127% [at 57.5 µM]"}, {"measurement": "growth, % of control", "setting": "[12]", "result": "108% [at 57.5 µM]"}, {"measurement": "cell viability, % of control (lower = more cytotoxic)", "setting": "[13]", "result": "178% [at 92.2 µM]"}]}, {"smiles": "COc1cc(Nc2c(C#N)cnc3cc(OCCCN4CCN(C)CC4)c(OC)cc23)c(Cl)cc1Cl", "values": [{"measurement": "outcome", "setting": "[3]", "result": "inactive"}, {"measurement": "Potency", "setting": "[6]", "result": "3.55 µM (active)"}, {"measurement": "activity, percent of control", "setting": "[8]", "result": 4.4, "unit": "%"}, {"measurement": "remaining proliferation (% of control), lower = more inhibition", "setting": "[14]", "result": 1.13, "unit": "%"}, {"measurement": "parasite growth, % of DMSO control", "setting": "[9]", "result": 6.35, "unit": "%"}, {"measurement": "parasite growth remaining, % of DMSO control (lower = more inhibition)", "setting": "[10]", "result": 10.9, "unit": "%"}, {"measurement": "parasite growth, % of control (lower = inhibition)", "setting": "[11]", "result": 14.7, "unit": "%"}, {"measurement": "growth, % of control", "setting": "[12]", "result": 3.88, "unit": "%"}, {"measurement": "cell viability, % of control (lower = more cytotoxic)", "setting": "[13]", "result": 5, "unit": "%"}]}, {"smiles": "COC(=O)[C@H](Cc1ccccc1)NC(=O)[C@@H](N)CC(=O)O", "note": "(H-Asp-Phe-OMe)", "values": [{"measurement": "max response", "setting": "[1]", "result": "-1.47% (inactive) and -4.11% (inactive)"}, {"measurement": "outcome", "setting": "[15]", "result": "inactive"}, {"measurement": "Potency", "setting": "[4]", "result": "inactive"}, {"measurement": "max response", "setting": "[5]", "result": "-13.7% (inactive) and 2.98% (inactive)"}, {"measurement": "max response", "setting": "[6]", "result": "15.3% (inactive) and 2.54% (inactive)"}, {"measurement": "max response", "setting": "[7]", "result": "-2.43% (inactive) and -2.64% (inactive)"}, {"measurement": "parasite growth, % of DMSO control", "setting": "[9]", "result": 88.6, "unit": "%"}, {"measurement": "parasite growth remaining, % of DMSO control (lower = more inhibition)", "setting": "[10]", "result": 22.1, "unit": "%"}, {"measurement": "parasite growth, % of control (lower = inhibition)", "setting": "[11]", "result": 118, "unit": "%"}, {"measurement": "growth, % of control", "setting": "[12]", "result": 107, "unit": "%"}, {"measurement": "cell viability, % of control (lower = more cytotoxic)", "setting": "[13]", "result": 280, "unit": "%"}]}]}
